Source: PubChem BioAssay
Hits are enriched below; roughly 9.2% of the tested compounds scored in any of these assays.
Rab9 prom act = qHTS Assay for Rab9 Promoter Activators. Huh7 Rab9 promoter-luciferase reporter, luminescence, 24 h. hit rate 2.8% among 320,000. Potency, µM (top dose mostly 9.22 µM), inactives show top-dose activation, negative = inhibition, usual class: activators; further: % of control where 0% means no effect; nearly all actives have a fitted effect of over 60% in size
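Promoter activation is measured as luciferase luminescence in Huh7 cells stably transfected with a Rab9 promoter–luciferase construct, following 24 h compound exposure at 37 °C and 10 min reagent incubation at ambient temperature.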
FLuc counter = qHTS profiling assay for firefly luciferase inhibitor/activator using purifed enzyme and Km concentrations of substrates (counterscreen for miR-21 project); Luciferin 4-monooxygenase (Photinus pyralis), P08659; purified FLuc, Km substrates, luminescence inhibition; Potency, µM (titrated, usually from 57.5 µM), inactives show at the highest dose activity change, negative = inhibition, usual class: inhibitors; hit rate 6.9% among 360,000;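 further: plate controls were vehicle for no effect and reference inhibitor for full effect; nearly all actives have a fitted effect of over 55% in size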
Target sequence (P08659 whole entry, looked up): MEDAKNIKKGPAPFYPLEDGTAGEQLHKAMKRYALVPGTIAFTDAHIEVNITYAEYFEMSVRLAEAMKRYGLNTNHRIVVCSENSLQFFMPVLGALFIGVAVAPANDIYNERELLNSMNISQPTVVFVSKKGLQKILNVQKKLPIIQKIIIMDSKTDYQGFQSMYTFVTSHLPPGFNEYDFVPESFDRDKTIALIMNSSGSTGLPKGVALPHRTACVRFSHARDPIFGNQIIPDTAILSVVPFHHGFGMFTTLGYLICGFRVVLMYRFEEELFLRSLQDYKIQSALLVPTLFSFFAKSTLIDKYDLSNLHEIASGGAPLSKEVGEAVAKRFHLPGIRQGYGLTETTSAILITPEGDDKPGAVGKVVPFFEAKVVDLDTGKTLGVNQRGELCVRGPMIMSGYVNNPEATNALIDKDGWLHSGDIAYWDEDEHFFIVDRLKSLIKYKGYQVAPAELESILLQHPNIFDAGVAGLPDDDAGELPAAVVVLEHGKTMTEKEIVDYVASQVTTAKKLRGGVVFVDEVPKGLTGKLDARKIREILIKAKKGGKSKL
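Purified P. pyralis luciferase (10nM final) with 10uM D-luciferin and 10uM ATP (Km levels) in 50mM Tris acetate pH 7.5, 10mM Mg acetate, 0.01% Tween-20, 0.05% BSA; qHTS 6-point titration, ~60 µM downward; luminescence read.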
ELG1 DNA repair = qHTS screen for small molecules that inhibit ELG1-dependent DNA repair in human embryonic kidney (HEK293T) cells expressing luciferase-tagged ELG1; HEK293T ELG1-luciferase reporter, luminescence, 16 h; DNA damage induced by 5-fluorouridine; Potency, µM (titrated, usually from 46.1 µM), for inactives: at the highest dose activity change, negative = inhibition, actives largely listed as inhibitors; hit rate 2.3% among 330,000; AID 504467, 2011; further: on the % scale 0 is the no-effect control and ±100 the full control effect; nearly all actives have a fitted effect of over 55% in size
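Overnight (16 hr) co-exposure of 2,000 cells/well to 5-fluorouridine and compound at 37 °C preceded detection. Luciferase was quantified via ONE-Glo luminescence; loss of signal denotes inhibition.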
ELG1 genotox = qHTS screen for small molecules that induce genotoxicity in human embryonic kidney (HEK293T) cells expressing luciferase-tagged ELG1 | HEK293T ELG1-luciferase reporter, luminescence, 16 h | Potency, µM (titrated, usually from 46 µM), for the others: at the top dose activity change, positive = activation, actives largely listed as activators | hit rate 1.3% among 330,000 | AID 504466, 2011; further: % of control where 0% means no effect; nearly all actives have a fitted effect of over 60% in size
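Cells (2,000/well) expressing the ELG1-luciferase fusion are dosed by pin tool and kept 16 hr at 37 °C, 5% CO2. Signal comes from ONE-Glo luciferase reagent after 30 min at room temperature.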
SMN2 splice up = qHTS Assay for Enhancers of SMN2 Splice Variant Expression; HEK293 SMN2-luciferase splicing reporter, luminescence, 30-36 h; Potency, µM (doses to about 46.1 µM), for the others: at the highest dose activity change, positive = activation, hits mostly activators; hit rate 2.8% among 210,000; further: % of control where 0% means no effect; nearly all actives have a fitted effect of over 55% in size
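HEK293 cells carry an SMN2 minigene-luciferase reporter in which exon 7 inclusion puts luciferase in frame. Cells were seeded at 2000 cells/well, attached for 10-12 hours, then exposed to compounds for 30-36 hours at 37C before ONE-Glo luminescence.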
NPC1 prom act = qHTS Assay for NPC1 Promoter Activators; hit rate 2.4% among 320,000; Potency, µM (top dose mostly 9.22 µM), without a hit: top-dose activation, hits mostly activators; Huh7 NPC1 promoter luciferase reporter, 24 h; AID 485313, 2010; further: % of control where 0% means no effect; nearly all actives have a fitted effect of over 60% in size
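NPC1 promoter–luciferase Huh7 cells; 24 h compound; luminescence.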
* marks the source's active call; other numbers are inactive results; u = inconclusive; x = no result given. The call rests on the fitted dose curve; in most records, active means well fitted curve in the direction sought with a large enough effect; inconclusive means small, poorly fitted or top-dose-only effect, or another doubt; inactive means no such curve, though single readings can be large; an effect the other way counts as inactive or inconclusive. Potency means the concentration at half of the fitted maximal effect.

SMILES	Rab9 prom act	FLuc counter	ELG1 DNA repair	ELG1 genotox	SMN2 splice up	NPC1 prom act
COc1cc(OC)c(NC(=O)c2oc3ccc4c(c3c2C)C(=O)CC(C)(C)O4)cc1Cl	x	5.4µM*	x	x	x	x
CCC1(c2ccccc2)NC(=O)N(CC(=O)Nc2ccc(S(=O)(=O)Nc3ncccn3)cc2)C1=O (stereo not given)	3%	5%	-4%	4%	x	-1%
NC(=O)Cn1c(=O)n(Cc2ccccc2)c(=O)c2cccnc21	1%	0%	0%	1%	x	2%
CN(C)/C=C/C(=O)c1cnc(-c2ccccn2)s1	1.6µM*	u	u	25%	11µM*	3.2µM*
CC(=O)c1cccc(NC(=O)N2CCc3ccccc3C2)c1	u	13µM*	u	u	21%	4µM*
Cc1ccc(C(=O)N2CCCC(C(=O)c3ccc(Oc4ccccc4)cc3)C2)cn1 (stereo not given)	-24%	0%	u	-12%	x	-8%
Cc1cccc(NC(=O)CSc2nc3nc4c(cc3c(=O)n2-c2ccccc2)CCCC4)c1	2%	-2%	15µM*	-3%	-2%	1%
CCOc1ccc(C(=O)NCC(=O)OCC(=O)Nc2nnc(-c3ccccc3)o2)cc1	3%	13µM*	22%	3%	x	1%
O=C(NCC1CCCO1)c1cccc2c1C(=O)c1ccc(N3CCC(Cc4ccccc4)CC3)cc1S2(=O)=O (stereo not given)	x	x	2.6µM*	-13%	x	x
Cc1cc2nc(/C=C/c3cccnc3)[nH]c2cc1C	u	2.4µM*	u	2.3µM*	x	u
Nc1nc(-c2ccc3ccccc3c2)cs1	0.79µM*	3.8µM*	u	4.6µM*	11µM*	3.2µM*
CN1CCN(c2ccc(CNS(=O)(=O)c3ccsc3)cc2)CC1	1%	-7%	12%	0%	x	-1%
CC1N/C(=C\C(=O)c2ccccc2)N(O)C1(C)C (stereo not given)	1.4µM*	8.5µM*	u	8.2µM*	u	2.2µM*
COc1ccc(-c2noc(-c3ccccc3C(=O)Nc3cccnc3)n2)cc1	29%	13µM*	u	-9%	5%	16%
C=CCN(C(=O)C1CSC2(C)CCC(=O)N12)c1nc(-c2ccccc2)cs1 (stereo not given)	7%	-1%	u	18µM*	x	1%
CC(=O)Oc1ccc(-c2ccc(C(=O)OCC(=O)N(C)CC(=O)Nc3ccccc3Cl)cc2)cc1	-40%	u	1%	u	x	7%
CC1=CC(C)(C)Nc2ccc(OC(=O)c3ccco3)cc21	17%	21µM*	u	23%	-16%	-3%
CCCC(=O)Nc1cc(-c2nc3ncccc3o2)ccc1Cl	10%	1%	15%	-2%	x	-1%
CCOC(=O)c1sc(NC(=O)c2ccc(OC)cc2)nc1C	1%	u	u	u	28%	-39%
COc1ccccc1Cn1c(/C=C/c2ccccc2)nc2ccccc21	u	3µM*	u	16%	u	18%
COc1ccc(-c2nc(SCC(=O)NC3CCCC3)c(-c3ccccc3)[nH]2)cc1OC	x	19µM*	x	x	9%	x
COc1ccc(C(=O)c2ccc(OC)c(N)c2)cc1N	-26%	u	u	18µM*	36%	-14%
COc1ccccc1CNCC(=O)Nc1cc(S(=O)(=O)N2CCCCCC2)ccc1Cl	-3%	4%	23µM*	-12%	x	1%
Cc1c(C(=O)OC(C)C)sc(N)c1C(=O)OC(C)C	27%	21µM*	u	11%	24%	20%
CC(C)CN(C(=O)COc1ccc(C(C)(C)C)cc1)C1CCS(=O)(=O)C1 (stereo not given)	-5%	3%	1%	6%	x	1%
SMILES	Rab9 prom act	FLuc counter	ELG1 DNA repair	ELG1 genotox	SMN2 splice up	NPC1 prom act
COc1ccc(Cl)cc1NC(=O)C(=O)N/N=C/c1cc(C)n(-c2ccc(C)cc2)c1C	-1%	3.4µM*	8%	1%	9%	-3%
Cc1sc2ncnc(NCCN3CCOCC3)c2c1C	-7%	0%	18µM*	-15%	-43%	-2%
Cc1cccc(C)c1NC(=O)c1cccc(COc2cc(Cl)ccc2Cl)c1	16%	-6%	u	16%	13µM*	15%
CC(NC(=O)C1(c2cccs2)CCOCC1)c1ccccc1 (stereo not given)	-2%	-2%	6%	1%	2%	-1%
COc1ccc(-c2cc(OC)c3ccccc3n2)cc1	-2%	19µM*	7%	-1%	9%	-2%
O=C(NN=C1CCN(Cc2ccccc2)CC1)c1cc2ccccc2cc1O	5%	u	18%	1%	13%	-1%
COCCNC(=O)COC(=O)c1cccnc1SC	-4%	4%	-10%	7%	u	2%
CCOC(=O)C1(Cc2ccccc2C)CCCN(C(=O)c2ccccn2)C1 (stereo not given)	7%	u	u	-3%	x	0%
O=C(c1cc2c(s1)-c1ccccc1OC2)N1CCCC1	2.8µM*	12µM*	u	u	-22%	u
Cc1c(Cl)cccc1NC(=O)C1CCN(c2ncnc3c2nc2n3CCCCC2)CC1	x	-8%	x	x	x	x
O=C(Nc1nnc(SCc2ccccc2F)s1)C1=COCCO1	3.5µM*	17µM*	u	10µM*	x	2.5µM*
O=S(=O)(Nc1ccc(F)cc1F)c1ccc(Br)s1	x	u	x	x	1%	x
C/C=C/C(=O)Nc1cccc(C2=NOC3(C2)C[C@@H](C(N)=O)N(C(=O)C(c2ccccc2)c2ccccc2)C3)c1 (stereo not given in full)	-8%	0%	5%	0%	x	-1%
O=C(NCC1CCN(Cc2ccccc2F)CC1)C1CCCN(c2ncnc3c2nc2n3CCCCC2)C1 (stereo not given)	-2%	-1%	7.3µM*	-8%	x	-3%
Cc1cccc(C(=O)NNC(=O)CN2C(=O)c3ccccc3C2=O)c1	2%	-5%	7%	5%	8%	-1%
O=C(Nc1ccc(F)c(Cl)c1)C1CCCCC1	7%	-18%	3%	-1%	x	1%
CCCOc1cccc(C(=O)Nc2ccc3c(c2)OCCO3)c1	u	0.95µM*	u	2.3µM*	x	3.2µM*
NC(N)=N/N=C/c1ccc(OCc2ccccc2)cc1	11%	u	u	1%	x	24%
Cc1ccccc1CNC(=O)C1CCCN(c2nnc(-n3c(C)ccc3C)s2)C1 (stereo not given)	x	-10%	x	x	-4%	x
